In PubChem BioAssay (NCI):
About 79,000 compounds went through this panel and 15% of them were active in at least one assay; those are over-represented in the sample as a whole. No stated cut-off is given here; in the data, active means growth inhibition above about 70%; inactive means the rest.

What was measured:
[1] = NCI Yeast Anticancer Drug Screen. Data for the rad50 strain (AID 155);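 further: 0% = growth of vehicle-only cultures of the same strain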; details: S. cerevisiae rad50 strain growth inhibition; at 50.0 µM; stronger effect = higher value
Outline: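 Growth of the mutant yeast was measured after compound exposure and referenced to vehicle-treated cultures.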

[2] = NCI Yeast Anticancer Drug Screen. Data for the mec2-1 strain (AID 157); details: S. cerevisiae mec2-1 strain, at 50.0 µM, stronger effect = higher value
Outline: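 Growth inhibition is read against vehicle-treated controls after compound exposure of the mec2-1 yeast strain, which is defective in DNA damage repair or cell cycle control.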

[3] = NCI Yeast Anticancer Drug Screen. Data for the sgs1 mgt1 strain (AID 161);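 further: 0% = growth of cultures given vehicle only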; details: S. cerevisiae sgs1 mgt1 strain, at 50.0 µM, stronger effect = higher value
Outline: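 Compounds are added to genetically altered yeast, and growth is compared with cultures given vehicle alone to give percent inhibition.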

[4] = NCI Yeast Anticancer Drug Screen. Data for the cln2 rad14 strain (AID 165);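 further: 0% = growth equal to vehicle treated cultures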; details: S. cerevisiae cln2 rad14 strain, at 50.0 µM, stronger effect = higher value
Outline: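 Growth inhibition, relative to vehicle-treated controls, is the read-out. The test organism is a yeast strain with defined genetic alterations, cln2 rad14.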

[5] = NCI Yeast Anticancer Drug Screen. Data for the bub3 strain (AID 167); details: S. cerevisiae bub3 mutant strain, at 50.0 µM, stronger effect = higher value
Outline: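 Whole-cell yeast assay. The mutant strain was incubated with compounds, and growth inhibition was determined by comparison with vehicle-treated cells.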

[6] = NCI Yeast Anticancer Drug Screen. Data for the mlh1 rad18 strain (AID 175); details: S. cerevisiae mlh1 rad18 strain growth inhibition; at 50.0 µM; stronger effect = higher value
Outline: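 Cells of a genetically altered yeast strain, deficient in DNA damage repair, were treated with compound. Their growth was then compared with that of vehicle-treated cultures to give inhibition.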

Measured: growth inhibition

COC(=O)c1cccc2c1-c1ccccc1C2=O
inactive: [1] 9.25% | [2] 11.9% | [3] -18.4% | [4] 5% | [5] 14% | [6] 11.6%

CC(C)(C)C1=CC(=O)C(C(C)(C)C)=CC1=O
inactive: [1] -2.35% | [2] 3.2% | [3] -17.2% | [4] -55% | [5] -7% | [6] 17.7%

COc1ccc(COC(=O)Nc2cccc(Cl)c2C)cc1
inactive: [1] -1.2% | [2] 8.95% | [3] 14.8% | [4] -25.7% | [5] -8.85% | [6] -3.2%

O=C1CCCc2ccc3c(c21)CC1(Cc2ccccc2C1)C3
inactive: [1] -7.05% | [2] -40.2% | [3] 8.65% | [4] -6% | [5] 4.05% | [6] -5.8%

O=C(O)/C=C/c1ccc(O)c(O)c1
inactive: [1] 18.3% | [2] -7.15% | [3] 0.5% | [4] 9.9% | [5] 7.25% | [6] 7.65%

CN(C)c1ccccc1C(=O)N/N=C\c1ccc(O)c(O)c1
inactive: [1] 17.6% | [2] 14.2% | [3] 19.5% | [4] 5.75% | [5] 12.4% | [6] 22.2%

CCCCC(CC)C1OCC(O)CO1 (stereo unspecified)
inactive: [1] 8.8% | [2] 3.3% | [3] 2.55% | [4] 5.1% | [5] -13.2% | [6] -14.3%

CC(=O)Nc1cscc1NC(C)=O
inactive: [1] -3.8% | [2] -10.7% | [3] 6.05% | [4] -0.2% | [5] 16.9% | [6] -9.5%

CN(C)CC1CCC2=C(C1=O)C(c1ccccc1)C1=C(CCC(CN(C)C)C1=O)O2 (stereo unspecified)
inactive: [1] 1.55% | [2] 2.1% | [3] -1.7% | [4] 13.4% | [5] 4.3% | [6] 3.7%

CCCc1nc(NC#N)nc(C(=O)NC23CC4CC(CC(C4)C2)C3)c1C
inactive: [1] -8.2% | [2] -13.2% | [3] 7.4% | [4] 8.4% | [5] -7.2% | [6] -9.35%

CN(C)c1ccc(C=Nc2ccc3c(c2)C(N2CCOCC2)c2ccccc2-3)cc1 (stereo unspecified)
inactive: [1] -14.7% | [2] -7% | [3] -38.1% | [4] -5.3% | [5] -15.8% | [6] 0.35%

Cc1cccc(-n2cccc2)c1
inactive: [1] -1.6% | [2] -13.8% | [3] 4.8% | [4] -10.7% | [5] -16.3% | [6] 4.75%

Nc1cc(=O)n(-c2ccccc2)[nH]1
inactive: [1] -2.05% | [2] -10.6% | [3] -6.8% | [4] -19.9% | [5] -27.9% | [6] 22%

Cc1cccc2cc3ccc4ccccc4c3cc12
inactive: [1] 29.7% | [2] 13.8% | [3] 21.9% | [4] 14.8% | [5] 4.1% | [6] 20.6%

COc1cc(NCCCCCCCNC(C)C)c2nccc(C)c2c1
inactive: [1] 26.7% | [2] 13.7% | [3] -6.25% | [4] 7.35% | [5] -2.7% | [6] -33.1%

OC12c3ccccc3C1CCCCCCCCCC21OCCO1 (stereo unspecified)
inactive: [1] -21.5% | [2] -2.45% | [3] -40.6% | [4] 5.05% | [5] -19.1% | [6] -27.8%

Cc1ccc(S(=O)(=O)N2CCC(C(=O)O)(c3ccccc3)CC2)cc1
inactive: [1] -14.9% | [2] -0.9% | [3] -35.4% | [4] -88.5% | [5] -56.2% | [6] -9.45%

CCCOC(=O)C(O)c1ccc(C)cc1 (stereo unspecified)
inactive: [1] -1.5% | [2] -11.8% | [3] 12.9% | [4] -3.75% | [5] 5.7% | [6] -14.7%

CC(C)(C)C1CCC(=NO)CC1 (stereo unspecified)
inactive: [1] 23.1% | [2] 16.1% | [3] 16.5% | [4] 18.3% | [5] 14.3% | [6] 23.8%

CC(=O)Nc1ccc(/C=C/c2ccc(N=C=S)c(S(=O)(=O)O)c2)c(S(=O)(=O)O)c1
inactive: [1] 9.5% | [2] -4.4% | [3] -19% | [4] 10.1% | [5] 1.4% | [6] -13.5%

CC(=O)N(C(C)=O)C1=C(c2ccccc2)C(=O)c2ccccc21
inactive: [1] 13.2% | [2] 22.2% | [3] 14% | [4] -0.75% | [5] -2.95% | [6] 40.1%
